This is a sample that favours compounds with a hit; in the whole collection about 2.6% have one here.
eIF4H FP inh: inhibitors of RNA binding by human eIF4H; Q15056; eIF4H fluorescence polarization binding assay; inhibition, % at 35 µM; actives 0.94% (n = 290,000);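 further: calls also rest on retests at 20 µM and on dose response follow-up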
MLLE-PAM2 inh: inhibitors of microRNA-mediated deadenylation, human PABP1 MLLE binding. inhibition, % at 20 µM. AID 588489. GST-MLLE / FITC-PAM2 fluorescence polarization. actives 0.36% (n = 360,000); in the data active means inhibition above about 35%, passing the limit was not always enough;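 further: plate controls were DMSO wells with GST-MLLE for no effect and wells lacking GST-MLLE protein for full effect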
PABP FP inh: blocks human PABP binding to poly(A) RNA | fluorescence polarization | calls only at 35 µM | actives 1% (n = 290,000);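 further: calls also rest on retests at 20 µM and on dose response follow-up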
PHOSPHO1 inh: inhibitors of human PHOSPHO1 phosphatase | inhibition, % at 13.3 µM | AID 1565 | actives 1.1% (n = 290,000) | recombinant PHOSPHO1, absorbance phosphatase assay; in the data active means inhibition above about 60%
Target sequence (Q8TCT1 whole entry, looked up): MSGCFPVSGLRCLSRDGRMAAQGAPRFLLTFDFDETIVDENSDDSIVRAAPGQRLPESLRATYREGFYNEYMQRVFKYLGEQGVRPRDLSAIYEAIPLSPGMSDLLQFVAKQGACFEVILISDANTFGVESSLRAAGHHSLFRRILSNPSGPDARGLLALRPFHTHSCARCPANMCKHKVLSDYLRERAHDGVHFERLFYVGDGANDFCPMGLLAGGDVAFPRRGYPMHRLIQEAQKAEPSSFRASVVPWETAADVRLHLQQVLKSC
ABCB6 inh MLPCN: inhibitors of human ABC transporter ABCB6; Q9NP58; fluorescence ratio to DMSO, % at 10 µM; actives 0.19% (n = 360,000); AID 602162; K562-ABCB6 porphyrin accumulation, flow cytometry, 1 h; active compounds read low;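 active means fluorescence ratio to DMSO below 75%, the collection mean minus 3 SD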;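 further: signal is porphyrin accumulated inside mitochondria; 100% equals median channel fluorescence of DMSO control wells; lower ratio means ABCB6 inhibition with less porphyrin fluorescence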
AI-2 QS modul: modulators of Vibrio harveyi AI-2 quorum sensing system; actives 0.4% (n = 300,000); activity change, % at 7.5 µM; Vibrio harveyi JMH597 AI-2 luminescence/OD600 ratio, 9 h; active compounds read low; strain lacks LuxN and CqsS sensors; 0 = neutral-control median; in the data active means activity change below about -75%, passing the limit was not always enough;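 further: luminescence divided by OD600 gain over 9 h not by final OD600 alone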
* = called active by the depositor; i = inactive; u = inconclusive; x = no result given; + = active, no number. Unless noted, how the calls were made is not given here.

SMILES | eIF4H FP inh | MLLE-PAM2 inh | PABP FP inh | PHOSPHO1 inh | ABCB6 inh MLPCN | AI-2 QS modul
CCCc1nc2cc(C)c(Br)c(C)n2c1Cc1ccccc1OC | x | x | x | x | 120 | x
COc1ccc(OC)c(C(=O)COC(=O)c2cccnc2Cl)c1 | 5 | -1 | i | -4 | 97 | -8
CCNC(=O)C1(C)CCCN1Cc1c(F)cccc1F (centres undefined) | x | 2 | x | x | 97 | x
O=C(CNC(=O)c1ccccc1F)Nc1ccccc1C(F)(F)F | 1 | -10 | i | 69* | 95 | 13
CCc1ccc(OCC(=O)NC(NC(=S)Nc2ccccc2OC)C(Cl)(Cl)Cl)cc1 (centres undefined) | 78* | 23 | + | 6 | 96 | 9
CCNC(=O)C1CCCN(Cc2cc(-c3ccccc3)on2)CC1 (centres undefined) | x | -7 | x | x | 102 | x
NC(=O)COc1ccc(-n2cnnn2)cc1 | 92* | 2 | i | -13 | 101 | 16
O=C1/C(=C/c2ccc([N+](=O)[O-])cc2)Oc2cc(O)ccc21 | 16 | -40 | i | 22 | 102 | -83*
CCOC(=O)[C@]12CCCC=C1N(Cc1ccc3c(c1)OCO3)C(=O)[C@H](CC(=O)N1CCC(c3ccccc3)CC1)C2 | x | x | x | x | 98 | x
COC(=O)c1ccccc1NC(=O)COC(=O)/C=C/c1ccco1 | 53* | -20 | i | 21 | 94 | 26
C[C@@H]1CCCCO[C@@H](CN(C)C(=O)CCCN(C)C)[C@@H](C)CN([C@H](C)CO)C(=O)c2cc(N(C)C)ccc2O1 | x | -25 | x | x | 100 | x
Cc1c(C)c2ccc(OC(C)C(=O)NC3CC(C)(C)NC(C)(C)C3)cc2oc1=O (centres undefined) | x | 3 | x | 70* | 103 | 13
COC/C=C/C1=CC2=CC(=O)C(C)(OC(=O)c3cnc4ccccc4n3)C(=O)C2=CN1Cc1ccc(OC)cc1 (centres undefined) | 50* | 6 | i | 31 | 103 | 6
Cc1ccc(N2C(=O)/C(=C\c3ccco3)SC2=S)cc1 | 77* | 9 | + | -94 | 101 | -3
Cc1oc2c(cc(NS(=O)(=O)c3ccc(C(C)C)cc3)c3ccccc32)c1C(=O)O | 66* | 126 | + | -14 | 101 | 35
COc1ccc(NC(=O)C2(C)CCN2C(=O)c2ccc(C(C)(C)C)cc2)cc1OC (centres undefined) | x | 1 | x | x | 93 | x
O=c1[nH]c(=O)n(Cc2ccccc2)c2nc(-c3ccco3)cc(C(F)(F)F)c12 | 4 | -17 | i | 18 | 109 | 6
COc1cccc(CN(C)C(=O)C2CCCN(C(=O)c3ccc(Cl)cc3)C2)c1 (centres undefined) | x | -2 | x | x | 96 | x
O=C1CC(=O)N(Cc2ccco2)C(=S)N1 | 64* | -118 | + | 89* | 93 | 39
N#C/C(=C\c1ccncc1)c1nc2ccccc2o1 | 1 | -18 | i | 24 | 102 | 22
C=CCN1CCN(C(=O)c2c(-c3ccccc3)noc2C)CC1 | -1 | -1 | i | x | 100 | 5
COCCn1c(SCc2nc3sc(C(=O)OC)c(C)c3c(=O)[nH]2)nc2ccccc21 | 53 | -88 | i | 92* | 104 | 1
O=S(=O)([N-]c1nc2ccccc2nc1-[n+]1ccccc1)c1ccc(Cl)cc1 | 0 | 6 | i | 36 | 96 | 9
CCCCn1c(OC(=S)N(CC)CC)cc(C)nc1=S | x | -6 | x | x | 94 | x
O=C(CSc1nc2ccccc2[nH]1)N1c2ccccc2Sc2ccccc21 | 8 | -52 | i | -32 | 100 | 40
SMILES | eIF4H FP inh | MLLE-PAM2 inh | PABP FP inh | PHOSPHO1 inh | ABCB6 inh MLPCN | AI-2 QS modul
Cc1ccc(Cl)cc1N1CCN(C(=O)CN(c2ccccc2)S(=O)(=O)N(C)C)CC1 | 62* | 7 | i | -4 | 99 | 15
COc1ccc(NC(=S)Nc2cc(-c3ccccc3)[nH]n2)cc1Cl | -4 | 16 | i | 69* | 96 | 21
O=C1c2ccccc2C(=O)N1c1ccccc1 | x | -8 | x | x | 101 | x
COC(=O)CCCC1=CC2=C(c3ccccc3)C(=O)C(C)(OC(=O)C3CCCC3)C(=O)C2=CN1Cc1ccco1 (centres undefined) | 60 | 37 | + | 26 | 107 | 31
O=[N+]([O-])c1ccc2nc(-c3ccc(Cl)cc3)n(OCc3ccccc3)c2c1 | -14 | 5 | i | 62* | 96 | 4
COc1ccccc1CP(=O)(c1ccccc1)c1ccccc1 | + | 11 | i | -11 | 89 | 6
CN1CCN(c2nc3nonc3nc2N2CCN(C)CC2)CC1 | 80* | 25 | + | 4 | x | u
CC(C)CNC(=O)C1(C)CCCN1C(=O)CCc1cccs1 (centres undefined) | x | -5 | x | x | 101 | x
COc1ccc(N2CCN(c3oc(-c4ccco4)nc3C#N)CC2)cc1 | 100* | 6 | i | 7 | 100 | 5
O=C(NC(=S)Nc1ccc(NC(=O)c2cccs2)cc1)c1cc2ccccc2o1 | 96* | 18 | + | -9 | 99 | 3
CCN1/C(=C2\OC(=S)N(C)C2=O)C=Cc2ccccc21 | 11 | -23 | i | 2 | 98 | 20
O=c1c2ccccc2nc2n1CCC2 | -12 | 8 | i | 22 | 92 | 18
CCOC(=O)C1=CCN(S(=O)(=O)c2ccccc2F)C1c1cccc(C)c1 (centres undefined) | x | 3 | x | x | 99 | x
COc1ccc(-c2n[nH]c(=S)n2/N=C/C=C\c2ccccc2OC)cc1 | 2 | -25 | i | 66* | 85 | 22
Cn1c(=O)oc2cc(S(=O)(=O)N3CCN(Cc4ccc5c(c4)OCO5)CC3)ccc21 | -8 | -4 | i | 72* | 100 | 21
COC(=O)c1cc([N+](=O)[O-])c(-n2cncn2)c([N+](=O)[O-])c1 | 71 | 2 | + | 1 | 95 | 2
Cn1c(CC(=O)Nc2ccccc2)n[nH]c1=S | -10 | -8 | i | 60* | 100 | 5
COc1ccc(S(=O)(=O)N2CCC(NC(=O)Nc3ccc(C)cc3)CC2)cc1 | 0 | -5 | i | 60* | 100 | 4
CC(C)Sc1nc(SCC(=O)NCc2ccco2)c2c3c(sc2n1)COC(C)(C)C3 | 4 | -4 | i | -6 | i | 27
Cc1ccc(NC(=O)/C(=C/c2cccc([N+](=O)[O-])c2)NC(=O)C2CCCCC2)cc1 | -12 | 11 | i | 31 | 72* | 38
CC(=O)Nc1cc(-c2ccsc2)cn2c(-c3ccc(F)cc3)cnc12 | x | -37 | x | x | 92 | x
C=C1CCCC2OC(CC3=CC4/C(C)=C/CC(C)CC(/C=C(\C)C(O)C5CC(O)C(O)C(CCC(O)/C=C/C(C)=C/CCC6=NCCC(C3)C64C)O5)OC(=O)CC3OC(C(O)C1)C(O)C3O)CC(O)C2O (centres undefined) | x | -4 | x | x | 101 | x

Screens from PubChem BioAssay.
